High-throughput results: PubChem, several laboratories
NTR1 ag – activates human neurotensin receptor 1; 330,000 tested, 0.17% active; NTR1-U2OS beta-arrestin-GFP spot imaging, agonist mode; activation, % at 20 µM; P30989; AID 493036;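 active means activation at or above 40% of the spot to cytoplasm intensity ratio, with at least 20 cells analyzed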;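 further: 0% = DMSO without peptide and 100% = 100 nM NTR1 peptide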
Target sequence (P30989 whole entry, looked up): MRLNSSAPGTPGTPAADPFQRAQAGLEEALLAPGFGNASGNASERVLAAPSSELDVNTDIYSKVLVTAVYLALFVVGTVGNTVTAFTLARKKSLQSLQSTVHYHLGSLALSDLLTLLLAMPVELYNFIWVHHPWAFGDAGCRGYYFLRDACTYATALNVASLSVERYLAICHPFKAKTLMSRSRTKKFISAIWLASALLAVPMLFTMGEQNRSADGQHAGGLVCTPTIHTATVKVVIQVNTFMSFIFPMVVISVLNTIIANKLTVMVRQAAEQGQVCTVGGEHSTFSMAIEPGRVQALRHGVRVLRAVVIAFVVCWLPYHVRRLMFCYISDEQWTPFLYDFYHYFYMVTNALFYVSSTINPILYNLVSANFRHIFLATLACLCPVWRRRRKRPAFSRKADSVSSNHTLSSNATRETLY
AHR act – activators of human aryl hydrocarbon receptor; AHR-responsive luciferase reporter cells, luminescence; activation, % at 5 µM; 320,000 tested, 2.5% active; P35869; in the data active means activation above about 47%;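 further: 0% = vehicle wells and 100% = reference agonist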
A3A deaminase – inhibitors of human APOBEC3A DNA deaminase. inhibition, % at 20 µM. recombinant A3A, FAM/TAMRA ssDNA deamination fluorescence. 330,000 tested, 0.41% active;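 active means at least 40% inhibition at 20 µM here, with at most 30% in a related deaminase screen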;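 further: plate controls were A3A with DMSO for no effect and wells lacking A3A enzyme for full effect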
Target sequence (P31941 whole entry, looked up): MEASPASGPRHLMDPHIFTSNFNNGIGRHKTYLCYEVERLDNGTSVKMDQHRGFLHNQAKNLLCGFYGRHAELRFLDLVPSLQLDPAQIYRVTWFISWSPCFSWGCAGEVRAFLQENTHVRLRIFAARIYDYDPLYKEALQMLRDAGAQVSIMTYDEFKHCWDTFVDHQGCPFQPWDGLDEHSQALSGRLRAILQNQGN
APOBEC3G inh – APOBEC3G (human) deaminase inhibition; Q9HC16; recombinant A3G, ssDNA deamination FAM/TAMRA fluorescence; inhibition, % at 20 µM; 330,000 tested, 0.28% active; AID 493012;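 active means inhibition of at least 40% at 20 µM, with no more than 30% in the related APOBEC3A deaminase screen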;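 further: plate controls were DMSO wells with A3G for no effect and wells lacking A3G enzyme for full effect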
The depositor's hits bear a star; nt = not tested or not shown. The list is not random: actives were taken first. Their share in the collection is about 3.2%.

SMILES | NTR1 ag | AHR act | A3A deaminase | APOBEC3G inh
COc1ccc(-c2sc3ccc(OC)cc3c2C#Cc2cncn2C)cc1 | 16 | 75* | 3 | 5
COc1cccc(OC)c1C(=O)Nc1cccc(-c2nc3ccccc3[nH]2)c1 | 0 | 29 | -1 | -3
CC1C(=O)N2CCCc3cc(S(=O)(=O)N4CCC(C(N)=O)CC4)cc1c32 (stereo not drawn) | -2 | 0 | 3 | -1
COc1ccc(N/C=C(\C#N)c2nc3ccccc3n2C)c(OC)c1 | 12 | 109* | 0 | 0
C=CCn1c(CCc2cc(C(C)(C)C)c(O)c(C(C)(C)C)c2)n[nH]c1=S | 7 | 0 | 1 | 1
CN(CC(=O)c1c(N)n(C)c(=O)n(C)c1=O)c1ccccc1 | 1 | 1 | -1 | -5
N#CCCN/N=C(/Cc1nc2ccccc2[nH]1)c1ccc(Cl)cc1 | 0 | 48* | 8 | -2
S=C(Nc1ccccc1)Nc1ccc2cn[nH]c2c1 | 0 | 6 | 4 | -4
CCN(Cc1ccccc1)C(=O)c1cc(-c2ccc(OC)c(OC)c2)nc2ccccc12 | 5 | 69* | 3 | 5
COc1cccc2sc3cc(NCc4ccc5c(c4)OCO5)ccc3c(=O)c12 | 9 | 76* | 1 | -2
O=C(O)COc1ccccc1/C=N/NC(=O)COc1ccc(-c2ccccc2)cc1 | -2 | 68* | 1 | 1
COc1ccc(N(CC(=O)Nc2ccc3c(c2)OCO3)S(=O)(=O)c2c(C)nn(C)c2C)cc1 | 2 | 59* | -2 | -8
O=C(CNc1cccc(C(F)(F)F)c1)N/N=C/c1cccc(Br)c1 | 15 | 101* | -1 | -1
COc1ccc(-c2cc(-c3ccccc3)nc3ncnn23)cc1 | 3 | 8 | -7 | -7
COc1cc(/C=C(/C(=O)c2cccs2)c2nc3ccccc3[nH]2)cc(OC)c1O | 25 | 114* | 5 | 4
Cn1c(=O)n(CCOc2ccccc2Cl)c2ccccc21 | 0 | 59* | -4 | -4
COc1ccccc1N(C(C)=O)c1nc(C)cc(C)c1C#N | 0 | 48* | -4 | -6
COc1ccccc1C(=O)NC(=S)Nc1ccc(N2CCCC2)cc1 | 3 | 85* | -1 | -1
COc1ccc(N(CC(O)Cn2c3ccccc3c3ccccc32)S(=O)(=O)c2ccccc2)cc1 (stereo not drawn) | 8 | 55* | 0 | -5
O=C(Nc1ccnn1C1CCN(Cc2cccc(F)c2F)CC1)C1CCCC1 | 1 | -3 | -5 | -6
C/C(=N\NC(=O)c1ccccc1O)c1cccc(NC(=O)c2ccccc2)c1 | 4 | 53* | -2 | -6
Cc1snc(S(=O)(=O)/C(C#N)=N/Nc2cccc(C(F)(F)F)c2)c1C#N | 0 | 98* | 0 | -1
O=[N+]([O-])c1ccc(OC(F)F)c(/C=N/n2cnnc2)c1 | -1 | 0 | 3 | -6
COc1cccc(NC(=O)c2ccc3c(c2)N(C)CCS3)c1 | -2 | 20 | -1 | 0
C=CCN1C(=O)/C(=c2\sc3nc(=O)c(Cc4ccccc4Cl)nn3c2=O)c2ccccc21 | 0 | 33 | 2 | 4
SMILES | NTR1 ag | AHR act | A3A deaminase | APOBEC3G inh
Cc1cc(C)nc(NC(=O)c2ccc(OC(C)C)cc2)n1 | 0 | 49* | 5 | 0
Cc1nnc(N/N=C/c2ccc(-c3ccc(Br)cc3)o2)n1N | 2 | 49* | -1 | -7
C/C(CC(=O)Nc1ccc(Cl)cc1Cl)=N\NC(N)=S | 2 | 3 | -1 | -7
C/C(=N\NC(=O)c1cccc(N/N=C(\C)c2ccncc2)c1)c1ccncc1 | 2 | 67* | 0 | -2
Cc1cc2c(cc1S(=O)(=O)Nc1ccc(OC(F)(F)F)cc1)OCC(=O)N2 | 2 | 1 | -4 | -9
Cc1cccc(OC(C)C(=O)N/N=C\c2ccncc2)c1 (stereo not drawn) | 0 | 0 | -1 | -3
Cc1[nH]nc(-c2ccc(O)cc2O)c1-c1nc2ccccc2s1 | 1 | 73* | 0 | -9
COc1cccc(Nc2nc(-c3sc(NC(=O)c4ccccc4)nc3C)cs2)c1 | 3 | 41 | 3 | 22
Cc1ccccc1C(=O)N=c1sccn1C | 2 | 7 | -5 | -11
Cn1c(=O)c2c(ncn2CC(=O)N/N=C/C=C/c2ccccc2[N+](=O)[O-])n(C)c1=O | 0 | 61* | -1 | -2
CCOC(=O)C1=C(COC(=O)/C=C/c2cc(OC)c(OC)c(OC)c2)NC(=O)NC1C (stereo not drawn) | 2 | 2 | -1 | 0
CN1CC(C(=O)O)Cc2c1ccc1ccccc21 (stereo not drawn) | 0 | 54* | 2 | -1
COc1ccccc1CNC(=O)[C@@H](NC(=O)C1CCN(C(=O)[C@@H]2CCCN2C(=O)OC(C)(C)C)CC1)C(C)C | 1 | 0 | 0 | -7
O=CN/N=C/c1c(O)ccc2ccccc12 | -1 | 11 | -5 | -4
CCOc1ccc(NC(=O)CCc2c(C)nn(-c3ccc(N4CCCCC4)nn3)c2C)cc1 | 1 | 5 | 2 | 6
CCn1c(-c2ccc3ncccc3c2)n[nH]c1=S | 2 | 2 | -5 | 40
Cc1cc(NCCCN(C)C)n2nc(-c3cccs3)cc2n1 | -1 | 4 | -3 | -7
COC(=O)c1ccc(CNC(=O)Cn2nnnc2CN(C)C(C)C)cc1 | 0 | 56* | 1 | -2
CCCN1CCN(CCNC(=O)Nc2cc(C)ccc2C)CC1 | -1 | 1 | -1 | -8
COc1cccc(C(=O)Nc2cc(C(F)(F)F)ccc2Cl)c1 | 2 | 60* | -4 | -7
Cc1ccc([N+](=O)[O-])cc1S(=O)(=O)Nc1ccccn1 | 2 | 0 | -3 | -4
CCN(CC)CCN(C(=O)Cn1nnc(-c2ccc(C)o2)n1)C(C(=O)NC(C)(C)C)c1cccs1 (stereo not drawn) | 0 | 0 | 7 | 3
O=c1cnn(-c2ccccc2)c(-c2ccccc2)c1 | 2 | 50* | 2 | 1
Cn1c(=N)n(CC(=O)c2ccc(Cl)c(Cl)c2)c2ccccc21 | 1 | 54* | 1 | -1
CC1=CC(C)(C)N(C(=O)c2ccccc2)c2ccccc21 | 4 | 1 | -3 | -4
SMILES | NTR1 ag | AHR act | A3A deaminase | APOBEC3G inh
CC(C)n1nc(Cc2cccc3ccccc23)c(C#N)c1N | -5 | 62* | 0 | -12
C/C(=N\NC(=O)c1cccc([N+](=O)[O-])c1)c1ccncc1 | 4 | 78* | -2 | -7
COc1ccccc1/C=C/C(=O)Nc1cccnc1 | 0 | 58* | 3 | 9
c1cncc(Nc2nc(-c3cccnc3)cs2)c1 | 1 | 50* | 6 | 4
COc1ccccc1N1CCN(C(=O)c2coc(=O)c(Br)c2)CC1 | -2 | 4 | 1 | -1
COc1cccc(COc2ccccc2C2Nc3ccc(Br)cc3C(=O)N2NC(=O)c2ccncc2)c1 (stereo not drawn) | 3 | 52* | -4 | -8
O=C(CSc1nncs1)Nc1nnc(-c2ccccc2)o1 | 1 | 3 | -3 | -7
COc1ccc(C(=O)CCC(=O)Nc2cccnc2)cc1OC | -1 | 16 | 5 | -1
